The record followed here is PubChem BioAssay (EPA / NIEHS).

Experiment [1] concerns the target human Peroxisome Proliferator-activated Receptor delta (PPARd), PPARD (gene 5467) (UniProt Q03181). Description: ATG_PPARd_TRANS: Attagene TRANS-FACTORIAL HepG2 Assay for human Peroxisome Proliferator-activated Receptor delta (PPARd) (AID 2283002; active means hit-call score of the fitted dose curve at least 0.9, where 1 is the maximum). In outline:
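HepG2 cells transiently transfected with GAL4-UAS multiplexed reporter units driven by exogenous chimeric NR-GAL4 proteins; 24 h compound exposure. Reporter mRNA measured by RT-PCR, 6-FAM primer extension, HpaI digestion and capillary electrophoresis; gain of signal fitted relative to DMSO.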

Read-out in experiment [2]: Intercellular Adhesion Molecule 1 (ICAM1), ICAM1 (gene 3383)
Description: BSK_3C_ICAM1: BioMAP Diversity Plus: 3C Assay for Intercellular Adhesion Molecule 1 (ICAM1) Biomarker Activity (AID 2283003). Conditions: primary human endothelial cells (HUVEC); actives raise or lower the signal. In outline:
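Using DMSO as baseline, bidirectional curve fitting was applied to ICAM-1 ELISA signals from HUVEC in the 3C system, measured 24 h after compound addition.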

Experiment [3] concerns the target Retinoic acid receptor alpha (Homo sapiens) (UniProt P10276). Kind of experiment: ATG_RARa_TRANS: Attagene TRANS-FACTORIAL HepG2 Assay for human Retinoic Acid Receptor alpha (RARa) (AID 2283005; active means hit-call score of the fitted dose curve at least 0.9, where 1 is the maximum). In outline: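 HepG2 transiently transfected with multiplex GAL4-UAS reporter units including a human RARa–GAL4 chimera; 24 h compound exposure. Reporter mRNA quantified by RT-PCR, 6-FAM labeling and capillary electrophoresis; gain of signal versus DMSO.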

Experiment [4] is described as follows: BSK_3C_Proliferation: Cell Proliferation Assessment in the BioMAP Diversity Plus: 3C Assay (AID 2283006).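 On AC50: potency may reflect either rise or fall in cell number versus DMSO.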 Conditions: primary human endothelial cells (HUVEC). In outline:
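Measured here: sulforhodamine B (0.1%) staining of TCA-fixed sub-confluent umbilical vein endothelial cultures 48 h post-dosing, absorbance 560 nm. DMSO served as negative control and baseline; both signal gain and loss were modelled.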

Experiment [5] has as its target Peroxisome proliferator-activated receptor gamma (Homo sapiens) (UniProt P37231). Kind of experiment: ATG_PPARg_TRANS: Attagene TRANS-FACTORIAL HepG2 Assay for human Peroxisome Proliferator-activated Receptor-gamma (PPARg) (AID 2283007; active means hit-call score of the fitted dose curve at least 0.9, where 1 is the maximum). The method, boiled down: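 Read-out: reporter mRNA induction, detected by fluorescence after RT-PCR and capillary electrophoresis. Transiently transfected human HepG2 liver cells carrying a chimeric NR-Gal4 construct were dosed for 24 h; activity was fitted upward relative to DMSO.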

Experiment [6] concerns the target Nuclear receptor subfamily 1 group I member 2 (Homo sapiens) (UniProt O75469). Description: ATG_PXR_TRANS: Attagene TRANS-FACTORIAL HepG2 Assay for human Pregnane X Receptor (PXR) (AID 2283008; active means hit-call score of the fitted dose curve at least 0.9, where 1 is the maximum). In outline: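 HepG2 transfected (FuGene 6) with GAL4-UAS reporter units + PXR-Gal4 chimera; dosed 24 h. Total RNA → oligo(dT) RT → PCR → 6-FAM primer extension → HpaI cut → CE. Gain-of-signal vs DMSO.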

For experiment [7], the target named is Retinoic acid receptor RXR-alpha (Homo sapiens) (UniProt P19793). Description: ATG_RXRa_TRANS: Attagene TRANS-FACTORIAL HepG2 Assay for human Retinoid X Receptor alpha (RXRa) (AID 2283012; active means hit-call score of the fitted dose curve at least 0.9, where 1 is the maximum). The method, boiled down:
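Chimeric NR-GAL4 trans-activation in HepG2, 24 h treatment; reporter transcripts quantified by fluorescence on capillary electrophoresis, analysed for upward change from DMSO.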

Read-out in experiment [8]: Monocyte Chemoattractant Protein-1 (MCP1), CCL2 (gene 6347)
Kind of experiment: BSK_3C_MCP1: BioMAP Diversity Plus: 3C Assay for Monocyte Chemoattractant Protein-1 (MCP1) Biomarker Activity (AID 2283017). As to conditions: primary human endothelial cells (HUVEC); actives raise or lower the signal. In outline: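 HUVEC, 3C system; 24 h chemical exposure; MCP-1 by ELISA; bidirectional curve fit vs DMSO baseline.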

Read-out in experiment [9]: Human Leukocyte Antigen - DR isotype (HLADR), HLA-DRA (gene 3122)
Description: BSK_3C_HLADR: BioMAP Diversity Plus: 3C Assay for Human Leukocyte Antigen - DR isotype (HLADR) Biomarker Activity (AID 2283019).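 On outcome: ELISA of cell-surface HLA-DR on HUVEC 24 h after dosing.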 Conditions: primary human endothelial cells (HUVEC); actives raise or lower the signal. The method, boiled down:
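HUVEC, 3C stimulation, 24 h post-dose; HLA-DR by ELISA; bidirectional curve fit vs DMSO baseline; gain or loss of signal scored.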

Read-out in experiment [10]: Interleukin-8 (IL8), CXCL8 (gene 3576)
Kind of experiment: BSK_3C_IL8: BioMAP Diversity Plus: 3C Assay for Interleukin-8 (IL8) Biomarker Activity (AID 2283020). Conditions: primary human endothelial cells (HUVEC); actives raise or lower the signal. The method, boiled down: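 Using DMSO-treated wells as the baseline, bidirectional curve fitting was applied to ELISA-measured IL-8 from human umbilical vein endothelial cultures sampled 24 h after compound addition.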

Read-out in experiment [11]: Monokine induced gamma interferon (MIG), CXCL9 (gene 4283)
Kind of experiment: BSK_3C_MIG: BioMAP Diversity Plus: 3C Assay for Monokine induced gamma interferon (MIG) Biomarker Activity (AID 2283021).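 On AC50: MIG protein level measured by immunoassay in the treated endothelial cultures.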 As to conditions: primary human endothelial cells (HUVEC); actives raise or lower the signal. In outline: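 ELISA-measured MIG in dosed HUVEC 3C cultures at 24 h, analysed by bidirectional fitting with DMSO defining baseline activity.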

The target in experiment [12] is human Retinoic Acid Receptor beta (RARb), RARB (gene 5915) (UniProt P10826). Kind of experiment: ATG_RARb_TRANS: Attagene TRANS-FACTORIAL HepG2 Assay for human Retinoic Acid Receptor beta (AID 2283004; active means hit-call score of the fitted dose curve at least 0.9, where 1 is the maximum). The method, boiled down: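 Readout is reporter mRNA induction: RNA reverse-transcribed, PCR-amplified, FAM-labelled, HpaI-cut and resolved by capillary electrophoresis. Transiently transfected HepG2 cells carrying exogenous NR–Gal4 chimeras were dosed for 24 h; activity fitted upward relative to DMSO.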

In experiment [13] the target is human Retinoic Acid Receptor gamma (RARg), RARG (gene 5916) (UniProt P13631). Description: ATG_RARg_TRANS: Attagene TRANS-FACTORIAL HepG2 Assay for human Retinoic Acid Receptor gamma (RARg) (AID 2283009; active means hit-call score of the fitted dose curve at least 0.9, where 1 is the maximum). In outline:
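Gain-of-signal relative to DMSO is reported from fluorescent capillary electrophoresis of RT-PCR reporter products. These came from HepG2 cells expressing transfected RARg-GAL4 chimeras with UAS reporters, harvested 24 h after dosing.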

For experiment [14], the target named is human RAR-related Orphan Receptor beta (RORb), RORB (gene 6096) (UniProt Q92753). Description: ATG_RORb_TRANS: Attagene TRANS-FACTORIAL HepG2 Assay for human RAR-related Orphan Receptor beta (RORb) (AID 2283010; active means hit-call score of the fitted dose curve at least 0.9, where 1 is the maximum). The method, boiled down: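 Multiplexed transcription-factor reporter assay: HepG2 cells transiently carrying NR-Gal4/GAL4-UAS constructs, 24 h treatment, mRNA quantified by RT-PCR plus capillary electrophoresis fluorescence; activity scored as induction over DMSO.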
human RAR-related Orphan Receptor beta (RORb), RORB (gene 6096), sequence (Q92753 whole entry, looked up, the tested form may be a part): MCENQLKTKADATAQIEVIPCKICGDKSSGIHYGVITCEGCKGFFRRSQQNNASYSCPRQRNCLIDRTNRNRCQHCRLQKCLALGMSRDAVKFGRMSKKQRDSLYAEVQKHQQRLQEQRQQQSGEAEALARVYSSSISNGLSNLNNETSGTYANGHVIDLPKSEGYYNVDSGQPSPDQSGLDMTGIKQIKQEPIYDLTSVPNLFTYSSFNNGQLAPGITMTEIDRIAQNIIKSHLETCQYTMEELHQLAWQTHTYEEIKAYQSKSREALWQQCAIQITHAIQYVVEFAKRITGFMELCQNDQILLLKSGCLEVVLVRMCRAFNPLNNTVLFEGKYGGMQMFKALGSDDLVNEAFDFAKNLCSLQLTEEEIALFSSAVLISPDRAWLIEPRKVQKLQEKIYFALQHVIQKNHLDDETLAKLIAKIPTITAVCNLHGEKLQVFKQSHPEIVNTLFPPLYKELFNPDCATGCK

The target in experiment [15] is human RAR-related Orphan Receptor gamma (RORg), RORC (gene 6097) (UniProt P51449). Kind of experiment: ATG_RORg_TRANS: Attagene TRANS-FACTORIAL HepG2 Assay for human RAR-related Orphan Receptor gamma (RORg) (AID 2283011; active means hit-call score of the fitted dose curve at least 0.9, where 1 is the maximum). In outline: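 Transient MRTU transfection of HepG2 (TRANS format, exogenous NR-Gal4 chimera). 24 h dosing. Total RNA → oligo(dT) RT → PCR → 6-FAM labelling → HpaI cut → CE. Gain vs DMSO.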
human RAR-related Orphan Receptor gamma (RORg), RORC (gene 6097), sequence (P51449 whole entry, looked up, the tested form may be a part): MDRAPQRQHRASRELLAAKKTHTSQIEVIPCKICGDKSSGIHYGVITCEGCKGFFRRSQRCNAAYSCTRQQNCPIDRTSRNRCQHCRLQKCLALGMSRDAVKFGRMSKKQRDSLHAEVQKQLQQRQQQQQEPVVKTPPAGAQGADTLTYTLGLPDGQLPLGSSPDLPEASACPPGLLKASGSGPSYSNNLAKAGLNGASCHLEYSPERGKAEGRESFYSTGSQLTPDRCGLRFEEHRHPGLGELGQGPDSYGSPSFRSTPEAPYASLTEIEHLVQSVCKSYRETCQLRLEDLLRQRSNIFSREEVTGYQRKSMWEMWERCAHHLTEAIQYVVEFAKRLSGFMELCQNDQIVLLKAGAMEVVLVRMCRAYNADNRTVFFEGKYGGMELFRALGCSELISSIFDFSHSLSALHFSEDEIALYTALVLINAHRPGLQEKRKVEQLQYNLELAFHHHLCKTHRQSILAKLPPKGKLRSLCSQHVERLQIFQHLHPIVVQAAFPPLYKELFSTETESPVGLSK

Experiment [16] deals with human Retinoid X Receptor beta (RXRb), RXRB (gene 6257) (UniProt P28702). Description: ATG_RXRb_TRANS: Attagene TRANS-FACTORIAL HepG2 Assay for human Retinoid X Receptor beta (RXRb) (AID 2283013; active means hit-call score of the fitted dose curve at least 0.9, where 1 is the maximum). The method, boiled down: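 After a 24 h incubation with test chemical, transfected HepG2 cells carrying NR-Gal4 fusions and GAL4-UAS reporter transcription units yield RNA whose reporter cDNA is FAM-labelled, HpaI-cut and sized by capillary electrophoresis; increases over DMSO are scored.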
human Retinoid X Receptor beta (RXRb), RXRB (gene 6257), sequence (P28702 whole entry, looked up, the tested form may be a part): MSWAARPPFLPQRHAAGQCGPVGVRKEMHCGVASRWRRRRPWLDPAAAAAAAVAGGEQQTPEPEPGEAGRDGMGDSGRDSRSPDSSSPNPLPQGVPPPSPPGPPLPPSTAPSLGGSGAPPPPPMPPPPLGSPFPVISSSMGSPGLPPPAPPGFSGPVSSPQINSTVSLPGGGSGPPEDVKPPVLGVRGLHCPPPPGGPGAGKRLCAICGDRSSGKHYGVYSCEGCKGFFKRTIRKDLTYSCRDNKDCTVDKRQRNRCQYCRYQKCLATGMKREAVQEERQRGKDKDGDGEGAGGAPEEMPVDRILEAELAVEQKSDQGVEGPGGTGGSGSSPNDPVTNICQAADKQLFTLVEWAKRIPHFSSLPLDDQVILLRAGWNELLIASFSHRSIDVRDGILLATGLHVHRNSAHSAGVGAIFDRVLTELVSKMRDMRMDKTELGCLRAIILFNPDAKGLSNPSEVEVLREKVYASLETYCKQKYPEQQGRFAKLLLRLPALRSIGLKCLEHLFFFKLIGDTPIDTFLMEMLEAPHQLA

Experiment [17] deals with human Thyroid Receptor alpha (THRa1), THRA (gene 7067) (UniProt P10827). Kind of experiment: ATG_THRa1_TRANS: Attagene TRANS-FACTORIAL HepG2 Assay for human Thyroid Receptor alpha (THRa1) (AID 2283014; active means hit-call score of the fitted dose curve at least 0.9, where 1 is the maximum). In outline:
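Transient HepG2 transfection, NR-Gal4 chimera driving GAL4-UAS reporters; 24 h compound exposure; total RNA, oligo(dT) RT, PCR, fluorescent primer extension, capillary electrophoresis. Upward direction vs DMSO control.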

Read-out in experiment [18]: E-selectin (Homo sapiens) (UniProt P16581)
Kind of experiment: BSK_3C_Eselectin: BioMAP Diversity Plus: 3C Assay for Eselectin Biomarker Activity (AID 2283015).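 Further: cell surface E-selectin protein quantified by ELISA 24 h after dosing.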 As to conditions: primary human endothelial cells (HUVEC); actives raise or lower the signal. In outline: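 HUVEC, 3C stimulation; compound exposure 24 h; E-selectin by ELISA; gain- or loss-of-signal fitted bidirectionally vs DMSO baseline.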

Read-out in experiment [19]: Interleukin-1 alpha (IL1a), IL1A (gene 3552)
Description: BSK_BE3C_IL1a: BioMAP Diversity Plus: BE3C Assay for Interleukin-1 alpha (IL1a) Biomarker Activity (AID 2283016). As to conditions: primary human bronchial epithelial cells; actives raise or lower the signal. In outline:
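Measured in human lung primary bronchial epithelial cells: IL-1a by ELISA at 24 h after dosing, with bidirectional fitting against DMSO.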

Results filed as inconclusive are left out. Activity calls are given as the source filed them. How the source made its calls, unless noted: active means hit-call score of the fitted dose curve at least 0.9, where 1 is the maximum; inactive means score below 0.9.

Nuclear receptor subfamily 1 group I member 2 (Homo sapiens), sequence (O75469 whole entry, looked up, the tested form may be a part): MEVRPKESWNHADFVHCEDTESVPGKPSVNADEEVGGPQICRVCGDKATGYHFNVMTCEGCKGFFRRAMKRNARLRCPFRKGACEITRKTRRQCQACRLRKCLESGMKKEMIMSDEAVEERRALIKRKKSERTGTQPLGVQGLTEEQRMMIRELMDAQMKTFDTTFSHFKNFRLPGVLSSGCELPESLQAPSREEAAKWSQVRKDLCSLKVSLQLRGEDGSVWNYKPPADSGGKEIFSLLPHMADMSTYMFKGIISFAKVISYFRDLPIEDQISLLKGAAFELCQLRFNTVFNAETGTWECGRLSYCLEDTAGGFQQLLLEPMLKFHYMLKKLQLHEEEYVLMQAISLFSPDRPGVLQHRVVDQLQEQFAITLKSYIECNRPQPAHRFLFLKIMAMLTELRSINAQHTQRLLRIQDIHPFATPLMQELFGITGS
Peroxisome proliferator-activated receptor gamma (Homo sapiens), sequence (P37231 whole entry, looked up, the tested form may be a part): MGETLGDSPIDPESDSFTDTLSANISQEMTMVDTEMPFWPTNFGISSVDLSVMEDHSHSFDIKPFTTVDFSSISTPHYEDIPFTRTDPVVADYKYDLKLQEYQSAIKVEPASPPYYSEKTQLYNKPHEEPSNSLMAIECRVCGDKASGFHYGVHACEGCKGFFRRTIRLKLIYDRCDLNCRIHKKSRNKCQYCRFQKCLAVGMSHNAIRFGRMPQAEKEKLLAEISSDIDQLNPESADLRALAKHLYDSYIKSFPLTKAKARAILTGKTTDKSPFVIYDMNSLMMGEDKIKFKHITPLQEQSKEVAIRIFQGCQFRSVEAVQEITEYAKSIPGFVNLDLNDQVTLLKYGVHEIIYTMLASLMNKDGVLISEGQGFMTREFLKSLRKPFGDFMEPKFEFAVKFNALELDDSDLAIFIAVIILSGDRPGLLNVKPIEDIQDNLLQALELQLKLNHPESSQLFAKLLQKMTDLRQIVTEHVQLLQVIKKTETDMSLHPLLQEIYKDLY
human Thyroid Receptor alpha (THRa1), THRA (gene 7067), sequence (P10827 whole entry, looked up, the tested form may be a part): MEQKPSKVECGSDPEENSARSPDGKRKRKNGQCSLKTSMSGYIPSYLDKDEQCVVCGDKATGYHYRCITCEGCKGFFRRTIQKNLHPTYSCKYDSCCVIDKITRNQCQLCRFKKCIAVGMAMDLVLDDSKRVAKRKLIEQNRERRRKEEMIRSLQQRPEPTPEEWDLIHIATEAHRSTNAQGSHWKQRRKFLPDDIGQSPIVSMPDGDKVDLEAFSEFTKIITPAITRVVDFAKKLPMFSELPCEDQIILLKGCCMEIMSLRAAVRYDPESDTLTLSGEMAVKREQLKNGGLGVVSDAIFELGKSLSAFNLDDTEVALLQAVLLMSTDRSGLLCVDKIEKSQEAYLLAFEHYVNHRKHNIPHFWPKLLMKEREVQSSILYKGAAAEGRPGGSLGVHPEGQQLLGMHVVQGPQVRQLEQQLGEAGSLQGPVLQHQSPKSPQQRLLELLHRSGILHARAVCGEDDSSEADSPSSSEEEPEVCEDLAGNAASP
Retinoic acid receptor RXR-alpha (Homo sapiens), sequence (P19793 whole entry, looked up, the tested form may be a part): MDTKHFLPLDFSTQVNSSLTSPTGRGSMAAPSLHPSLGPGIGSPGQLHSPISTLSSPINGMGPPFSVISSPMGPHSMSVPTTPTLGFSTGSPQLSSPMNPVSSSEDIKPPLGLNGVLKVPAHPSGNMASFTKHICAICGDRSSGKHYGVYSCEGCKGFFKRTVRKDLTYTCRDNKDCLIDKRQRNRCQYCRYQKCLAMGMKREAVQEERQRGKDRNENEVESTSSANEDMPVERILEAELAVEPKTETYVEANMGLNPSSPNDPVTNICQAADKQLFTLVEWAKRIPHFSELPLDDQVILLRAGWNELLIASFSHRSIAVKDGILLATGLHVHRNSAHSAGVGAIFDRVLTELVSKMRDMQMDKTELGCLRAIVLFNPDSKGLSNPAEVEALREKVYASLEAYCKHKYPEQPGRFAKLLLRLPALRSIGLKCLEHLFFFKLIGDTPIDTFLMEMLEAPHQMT
Retinoic acid receptor alpha (Homo sapiens), sequence (P10276 whole entry, looked up, the tested form may be a part): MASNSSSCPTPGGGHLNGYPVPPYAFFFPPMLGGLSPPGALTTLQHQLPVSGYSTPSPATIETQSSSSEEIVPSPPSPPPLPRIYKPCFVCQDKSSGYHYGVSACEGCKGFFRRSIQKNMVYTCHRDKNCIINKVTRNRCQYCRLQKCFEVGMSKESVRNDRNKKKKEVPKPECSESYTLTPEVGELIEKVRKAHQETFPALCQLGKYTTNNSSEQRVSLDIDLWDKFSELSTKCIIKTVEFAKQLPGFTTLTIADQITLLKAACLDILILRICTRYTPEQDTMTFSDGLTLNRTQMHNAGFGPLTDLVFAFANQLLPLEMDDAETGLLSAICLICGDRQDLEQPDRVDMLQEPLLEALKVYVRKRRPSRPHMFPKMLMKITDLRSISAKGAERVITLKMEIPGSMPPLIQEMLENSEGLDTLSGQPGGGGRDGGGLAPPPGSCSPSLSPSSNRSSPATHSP
human Peroxisome Proliferator-activated Receptor delta (PPARd), PPARD (gene 5467), sequence (Q03181 whole entry, looked up, the tested form may be a part): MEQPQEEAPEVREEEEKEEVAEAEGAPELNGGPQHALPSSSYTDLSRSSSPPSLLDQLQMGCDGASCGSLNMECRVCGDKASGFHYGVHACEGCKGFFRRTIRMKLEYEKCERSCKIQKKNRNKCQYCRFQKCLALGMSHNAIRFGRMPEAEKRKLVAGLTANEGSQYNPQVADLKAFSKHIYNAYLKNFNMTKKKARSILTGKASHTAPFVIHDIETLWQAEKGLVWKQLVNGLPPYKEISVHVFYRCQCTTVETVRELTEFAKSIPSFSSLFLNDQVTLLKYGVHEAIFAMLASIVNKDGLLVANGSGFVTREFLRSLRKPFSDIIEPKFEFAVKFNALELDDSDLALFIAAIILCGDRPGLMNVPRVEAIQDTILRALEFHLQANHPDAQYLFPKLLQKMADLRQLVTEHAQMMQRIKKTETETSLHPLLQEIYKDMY
E-selectin (Homo sapiens), sequence (P16581 whole entry, looked up): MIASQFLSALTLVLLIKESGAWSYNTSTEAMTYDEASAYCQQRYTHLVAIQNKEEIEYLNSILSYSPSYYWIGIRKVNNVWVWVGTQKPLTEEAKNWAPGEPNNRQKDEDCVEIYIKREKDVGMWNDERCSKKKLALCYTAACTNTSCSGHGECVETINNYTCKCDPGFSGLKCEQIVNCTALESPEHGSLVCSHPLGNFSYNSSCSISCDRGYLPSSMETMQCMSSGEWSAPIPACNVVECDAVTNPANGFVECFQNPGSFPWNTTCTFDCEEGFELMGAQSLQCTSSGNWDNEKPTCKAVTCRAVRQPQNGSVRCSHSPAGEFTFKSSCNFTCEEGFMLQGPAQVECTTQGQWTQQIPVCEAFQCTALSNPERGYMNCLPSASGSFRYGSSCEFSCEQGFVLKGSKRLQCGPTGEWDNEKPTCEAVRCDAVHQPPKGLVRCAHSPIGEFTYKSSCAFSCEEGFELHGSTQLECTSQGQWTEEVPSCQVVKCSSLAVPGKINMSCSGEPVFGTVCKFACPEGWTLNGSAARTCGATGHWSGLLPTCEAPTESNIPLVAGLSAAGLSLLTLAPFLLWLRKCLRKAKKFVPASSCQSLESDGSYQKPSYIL

As usually defined, the AC50 is the concentration at which the activity in the assay is half-maximal. `CCCCC(CC)C(=O)OCCOCCOCCOC(=O)C(CC)CCCC` (configuration not stated): the result in experiment [1], in experiment [2], in experiment [3], in [4], in experiment [5] and in experiment [7] was inactive. Also, the outcome in experiment [8], in [9], in experiment [10] and in experiment [11] was inactive. The AC50 in experiment [6] was 27.5 µM (active).
Turning to `C[Si](C)(C)C(F)(F)C(F)(F)C(F)(F)F`, the result in experiment [1], in [2], in experiment [12], in experiment [3], in [4] and in experiment [6] was inactive. Besides, the call in experiment [13], in experiment [14], in experiment [15], in experiment [7], in experiment [16] and in experiment [17] was inactive. The result in experiment [18], in [19], in experiment [8], in experiment [9], in experiment [10] and in experiment [11] was inactive.
In the case of `CCCc1ccccc1`, the result in experiment [1], in experiment [2], in experiment [4], in experiment [5], in experiment [7] and in [16] was inactive. Besides, the molecule was classed as inactive in experiment [17], in [19], in [8], in experiment [9], in experiment [10] and in experiment [11].
Consider `C=CCc1cc(S(=O)(=O)c2ccc(O)c(CC=C)c2)ccc1O`, for which the molecule was called inactive in [1], in [7] and in experiment [17]. The AC50 in [2] was 29.3 µM (active); in experiment [4] it was 25.8 µM (active); in experiment [5], 9.21 µM (active); in experiment [6], 3.16 µM (active); in experiment [8], 14.4 µM (active); in experiment [9], 16.3 µM (active). Also, the concentration at half-maximal activity (AC50) in experiment [10] is 12.4 µM (active); in [11], 34.8 µM (active).
